Test results from PubChem BioAssay AID463187 (University of Pittsburgh Molecular Library Screening Center, 2010).
Where “and” joins values, the source holds several entries; their conditions need not be identical. Equal values may be shown once. In all, about 220,000 compounds went through this assay and about 1,500 (0.68%) were called active.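 How the source made its calls: active means Hck-Nef kinase inhibition above about 50% (limit read from the data); inactive means inhibition below that limit.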 The sample as a whole holds a higher share of actives than the screen did.

Molecular target: Tyrosine-protein kinase HCK (Homo sapiens) (UniProt P08631)
Experiment: inhibitors of Nef-activated human Hck kinase, primary screen, biochemical, Z-Lyte FRET, 384-well, Hck-YEEI (AID 463187);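 further: 0% = DMSO with Hck plus Nef and 100% = Hck alone without Nef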
Details: Recombinant Hck-YEEI plus Nef, Z-Lyte FRET kinase assay; at 20 µM; hits give high values

Sequence of Tyrosine-protein kinase HCK (Homo sapiens) (P08631 whole entry, looked up): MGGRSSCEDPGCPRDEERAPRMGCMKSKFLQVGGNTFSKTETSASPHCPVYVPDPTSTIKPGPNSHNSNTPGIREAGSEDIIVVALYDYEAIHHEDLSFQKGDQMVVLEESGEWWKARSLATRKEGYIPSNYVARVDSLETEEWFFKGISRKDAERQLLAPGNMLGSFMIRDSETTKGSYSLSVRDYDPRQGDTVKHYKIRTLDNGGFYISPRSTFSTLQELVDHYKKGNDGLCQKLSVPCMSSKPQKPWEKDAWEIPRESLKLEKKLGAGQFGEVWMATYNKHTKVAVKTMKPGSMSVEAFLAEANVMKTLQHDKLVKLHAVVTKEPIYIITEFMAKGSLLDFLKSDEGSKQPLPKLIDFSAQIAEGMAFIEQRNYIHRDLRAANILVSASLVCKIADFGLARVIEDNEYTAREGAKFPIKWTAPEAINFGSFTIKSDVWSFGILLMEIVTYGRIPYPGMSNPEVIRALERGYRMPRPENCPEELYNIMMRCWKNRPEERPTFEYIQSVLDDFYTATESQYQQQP

| Structure (SMILES) | inhibition |
| --- | --- |
| CCOC(=O)c1cc2c(=O)n3ccccc3nc2n(CC(C)C)c1=NC(=O)c1c(-c2c(F)cccc2Cl)noc1C | 8.32% (inactive) |
| CN(C)C(=S)Nc1ccc(Br)cc1Cl | 14.6% (inactive) |
| CCC(CC)C(=O)Nc1ccc(S(=O)(=O)Nc2nccs2)cc1 | 15.9% (inactive) |
| CCOc1cccc(/C=N/N2C(=O)CSC2=S)c1O | -22.8% (inactive) |
| COC(=O)CCCC1=CC2=CC(=O)C(C)(OC(=O)c3cccs3)C(=O)C2=CN1CC(C)C (stereo unspecified) | 23.4% (inactive) |
| Cc1cccc(/C(N)=N/OC(=O)c2ccccc2Cl)c1 | 5.79% (inactive) |
| CC(=O)Oc1ccc2c(C)c(CC(C)O)c(=O)oc2c1 (stereo unspecified) | 81.8% (active) |
| COc1ccccc1N(C)S(=O)(=O)c1ccc(C(=O)NC2CCCCCC2)cc1 | 0.492% (inactive) |
| CC(C)CNC(=O)/C=C/C(=O)O | -8.82% (inactive) and 22% (inactive) |
| O=C(COc1ccc([N+](=O)[O-])cc1)Nc1ccc(N2CCCC2)cc1 | 1.04% (inactive) |
| CC1CCCN(CCOCCOc2ccccc2-c2ccccc2)C1 (stereo unspecified) | 0.832% (inactive) |
| N#Cc1c(-c2ccc(F)cc2)cc(C2CC2)nc1SCC(=O)c1cccs1 | 3.07% (inactive) |
| O=[N+]([O-])c1ccccc1N/N=C1\CCc2ccccc21 | -4.18% (inactive) |
| CNC(=S)Nc1ccc([N+](=O)[O-])cc1 | 21.3% (inactive) |
| Cc1ccc(C)c(NC(=S)NCC(c2cccnc2)N2CCOCC2)c1 (stereo unspecified) | 0.595% (inactive) |
| CCOC(=O)c1cc2n(c1N)-c1ccccc1C2=O | -1.56% (inactive) |
| CCc1ccc(C(=O)CSc2nnc(C)c(=O)[nH]2)cc1 | 10.1% (inactive) |
| O=C(NNC(=O)c1ccc(Cl)cc1Cl)c1cccs1 | 22.7% (inactive) |
| COC(=O)CCCC1=CC2=CC(=O)C(C)(OC(=O)c3cccs3)C(=O)C2=CN1CC1CC1 (stereo unspecified) | 10.7% (inactive) |
| N#Cc1c(-c2cccs2)nc(SCC(=O)c2ccc(Br)cc2)[nH]c1=O | 72.7% (active) |
| CCOc1ccc(C2c3[nH]c4ccccc4c3CCN2Cc2cccn2-c2ncccn2)cc1 (stereo unspecified) | 15.4% (inactive) |

| Structure (SMILES) | inhibition |
| --- | --- |
| COCc1cc(C)nc2sc(C(=O)NC3CCCCC3)c(N)c12 | 1.3% (inactive) |
| CCCN(CCC)c1ccc(C(O)c2nnc(-c3ccccc3)o2)cc1 (stereo unspecified) | -0.222% (inactive) |
| CCc1ccc(Nc2nnc(SCC(=O)c3ccc4c(c3)NC(=O)CO4)s2)cc1 | 105% (active) |
| Cc1onc(C(=O)NN)c1C(=O)N1CCN(C(c2ccccc2)c2ccccc2)CC1 | 16.6% (inactive) |
| Cc1cc(OC(=O)c2ccccc2Cl)ccc1N1C(=O)CCC1=O | 52.4% (active) |
| O=C(Nc1ccc(S(=O)(=O)Nc2nccs2)cc1)c1cc(=O)[nH]c2ccccc12 | 8.68% (inactive) |
| c1ccc(CSc2nnc(-c3ccco3)c(-c3ccco3)n2)cc1 | 61.4% (active) |
| OCc1nc(CO)n(Cc2ccccc2)n1 | 0.365% (inactive) |
| Cc1ccc2nc(-c3ccccc3)cc(C(=O)O)c2c1 | 3.19% (inactive) |
| Cc1c(NC(=O)/C=C/C(=O)O)cccc1[N+](=O)[O-] | 0.166% (inactive) |
| Cc1cc(C)nc(NNC2=CC(=O)CC(C)(C)C2)n1 | 22.8% (inactive) |
| CC(=O)Nc1cc2ccc(OC(C)=O)cc2oc1=O | 23.3% (inactive) |
| CC(=O)Nc1ccc(Nc2c3ccccc3nc3ccccc23)cc1 | 12.8% (inactive) |
| Cc1cc(C)cc(C(=O)NC(=S)Nc2ccc3[nH]c(=O)[nH]c3c2)c1 | 2.61% (inactive) |
| O=C(NCc1ccco1)c1nn2cccnc2c1Cl | 20.7% (inactive) |
| CC(C)(C)OC(=O)NCCCCCC(=O)N/N=C/c1coc2ccccc2c1=O | 76.3% (active) |
| Cc1ccc(CSCC(N)C(=O)O)cc1 (stereo unspecified) | 1.34% (inactive) |
| CCc1ccccc1N1CN(Cc2ccco2)CNC1=S | 3.91% (inactive) |
| O=C(CN1CCN(c2ccc(O)cc2)CC1)Nc1cc(S(=O)(=O)N2CCOCC2)ccc1Cl | 12.6% (inactive) |
| Cc1ccc2nc(-c3ccccn3)cc(C(=O)Nc3ccc4c(c3)OCO4)c2c1 | -2.84% (inactive) |
| Cc1ccc(CN(C(=O)c2sc3ccccc3c2Cl)C2CCS(=O)(=O)C2)cc1 (stereo unspecified) | 3.1% (inactive) |

| Structure (SMILES) | inhibition |
| --- | --- |
| O=C1/C(=C/c2cccs2)CCC1C1CCCC1 (stereo unspecified) | 26% (inactive) |
| N/C(=N\S(=O)(=O)c1cc(C(F)(F)F)cc(C(F)(F)F)c1)c1cccs1 | -0.264% (inactive) |
| Cc1cccn2c(=O)c3cc(C#N)c(=O)n(CCCN4CCOCC4)c3nc12 | 178% (active) |
| CCn1c(NC(=O)c2ccccc2)c(-c2cccs2)c(=O)c2ccccc21 | -2.03% (inactive) |
| Cc1nc2ccccc2n1CC(=O)N/N=C/c1cccnc1 | 24.3% (inactive) |
| COc1ccc(Cl)cc1C(=O)NCc1cn(C)nc1C | 0.825% (inactive) |
| Cc1ccc2nc(/C(C#N)=C\c3ccc(OC(=O)c4cccs4)cc3)[nH]c2c1 | 57.1% (active) |
| O=C(/C=C/c1ccc(F)cc1)Nc1cccc(S(=O)(=O)Nc2cccc(C(F)(F)F)c2)c1 | 2.87% (inactive) |
| NC(=O)Nc1ccccc1C(=O)NCCc1ccccc1 | 1.58% (inactive) |
| CCOc1ccccc1NC(=O)c1cc(S(=O)(=O)N2CCC3(CC2)OCCO3)ccc1F | 2.23% (inactive) |
| COc1cccc(CNC(=O)CCC2CCCN(C(=O)c3ccoc3C)C2)c1 (stereo unspecified) | 1.1% (inactive) |
| Brc1ccc(C2=CC(c3ccco3)n3ncnc3N2)cc1 (stereo unspecified) | -4.23% (inactive) |
| O=C(NNC(=O)c1csc(-c2cccnc2)n1)Nc1ccc(Cl)cc1 | 52.2% (active) |
| Oc1c(Cl)cc(Cl)c(Cl)c1Cc1c(O)c(Cl)cc(Cl)c1Cl | 58.4% (active) |
| O=[N+]([O-])c1cccc(Nc2c3ccccc3nc3ccccc23)c1 | 64.5% (active) |
| CC(=O)Nc1ccc(/C(C)=N/NC(=O)CN(c2ccccc2Br)S(C)(=O)=O)cc1 | 3.92% (inactive) |
| CC(C)OC(=O)Cn1nc(C(F)(F)F)c2c1CCCC2 | 22.4% (inactive) |
| O=C(NC1CCCCCC1)c1cccnc1Sc1ccc(Cl)cc1 | 2.04% (inactive) |
| COc1cccc(C(=O)c2cc3ccc(O)cc3oc2=O)c1 | 63.1% (active) |
